Records with an inconclusive call do not appear. Activity calls are given as the source filed them. The call rests on the fitted dose curve; in most records, active means well fitted inhibition curve with a large enough effect; inconclusive means small, poorly fitted or top-dose-only effect; inactive means no such curve, though single readings can be large or run the other way.
On the % scale 0 is the no-effect control and ±100 the full control effect; potency means the concentration at half of the fitted maximal effect.

Cytochrome P450 2D6 (Homo sapiens), sequence (P10635 whole entry, looked up): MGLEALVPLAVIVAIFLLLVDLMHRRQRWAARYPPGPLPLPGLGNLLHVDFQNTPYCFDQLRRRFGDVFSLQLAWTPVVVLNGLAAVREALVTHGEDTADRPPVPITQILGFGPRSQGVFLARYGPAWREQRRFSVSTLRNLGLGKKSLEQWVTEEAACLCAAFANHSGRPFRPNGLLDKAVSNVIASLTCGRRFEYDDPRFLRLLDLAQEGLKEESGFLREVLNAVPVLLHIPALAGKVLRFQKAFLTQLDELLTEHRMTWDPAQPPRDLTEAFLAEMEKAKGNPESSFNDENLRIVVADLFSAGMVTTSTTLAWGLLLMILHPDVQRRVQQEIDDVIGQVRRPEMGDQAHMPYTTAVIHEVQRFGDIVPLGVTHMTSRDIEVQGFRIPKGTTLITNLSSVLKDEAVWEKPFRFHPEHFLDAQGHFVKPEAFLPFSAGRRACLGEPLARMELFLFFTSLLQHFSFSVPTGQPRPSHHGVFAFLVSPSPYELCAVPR

The target in the test is Cytochrome P450 2D6 (Homo sapiens) (UniProt P10635). Kind of test: qHTS Assay for Inhibitors and Substrates of Cytochrome P450 2D6 (AID 891). Further: nearly all actives have a fitted effect of over 60% in size.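 On activity change, negative = inhibition: luciferin methyl ether substrate demethylated by CYP2D6 with NADPH regeneration.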 As to conditions: recombinant CYP2D6, luciferin-ME EGE luminescence; series mostly up to 11.4 µM; activity change, negative = inhibition: at the top concentration. The essentials:
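Luminescent read-out of luciferin formed by 5 nM human CYP2D6 demethylating 30 uM Luciferin-ME EGE (Km level) over 60 min at room temperature after NADPH regeneration addition. Data normalized to full inhibition by 1.43 uM quinidine.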
On the technique in general: qHTS replaces the single test concentration by a dilution series.
As for `CCc1cc2c(nc1CC)CCN(CC/C(C)=N/O[C@@H](C)CN1CCCc3nc(C)c(C)cc31)C2`, the Potency is 3.98 µM (active).

Turning to `CC1CCC2C(=O)N3C(CCC(C)C3c3ccccc3Br)C(=O)N2C1c1ccc(C#CCN(C)C)cc1` (stereo unspecified), the “activity change, negative = inhibition” value is -10.3% (inactive).

With `CC(C)=NO[C@@H](C)CN1CCCCc2nc(C)c(C)cc21`, the Potency is 2.51 µM (active).

`CO/N=C(\C)CCN1CCCCc2nc(C)c(C)cc21`: the Potency was 3.98 µM (active).

For the compound `CCC[C@@H]1C[C@@]1(CCC)C(NC(=O)OCc1ccccc1)c1ccc(-c2ccccc2)cc1` (stereo partly specified), the Potency was 7.94 µM (active).

For `CC(=O)OC[C@@H]1O[C@H](C/C=N\O[C@@H](C)CN2CCCCc3nc(C)c(C)cc32)C=C[C@@H]1OC(C)=O`, the Potency was 3.16 µM (active).

`CC(=O)OC[C@H]1O[C@@H](O/N=C(\C)CCN2CCc3nc(-c4ccccc4)c(-c4ccccc4)cc3C2)[C@H](OC(C)=O)[C@@H](OC(C)=O)[C@H]1OC(C)=O`: the Potency was 3.16 µM (active).

For `CC(=O)OC[C@H]1O[C@@H](O/N=C(\C)CCN2CCCc3nc(C)c(C)cc32)[C@H](OC(C)=O)[C@@H](OC(C)=O)[C@H]1OC(C)=O`, the Potency was 3.16 µM (active).

In the case of `CC(=O)OC[C@H]1O[C@@H](O/N=C(\C)CCN2CCCCc3nc(C)c(C)cc32)[C@H](OC(C)=O)[C@@H](OC(C)=O)[C@H]1OC(C)=O`, the Potency is 3.98 µM (active).

As for `CO[C@@H]1COC(=O)[C@@H](C)NC(=O)C/C=C\[C@@H](C)[C@H](NS(=O)(=O)c2ccc(C)cc2)COC(=O)[C@H](C)NC(=O)C/C=C\[C@H]1C`, the “activity change, negative = inhibition” value is 22.7% (inactive).

On to `COC(=O)C/C=C\[C@@H](C)[C@@H](/C=N\OC[C@@H](O)[C@H]1O[C@H]2OC(C)(C)O[C@H]2[C@@H]1O)OC`, for which the “activity change, negative = inhibition” value is 24.6% (inactive).
